# Compound activity as filed in PubChem.
# Hits are enriched below; roughly 19% of the tested compounds scored in any of these assays.
# TDP1 cell noCPT: qHTS for Inhibitors of human tyrosyl-DNA phosphodiesterase 1 (TDP1): qHTS in cells in absence of CPT. DT40 Tdp1-/- hTDP1 cells, no CPT, ATP luminescence, 48 h. Potency, µM (series often up to 46.2 µM), usual class: inhibitors. 15% of 420,000 active. AID 686978, 2013; also: nearly all actives have a fitted effect of over 55% in size
#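 A cellular qHTS used chicken DT40 cells lacking endogenous Tdp1 but carrying stably transfected human TDP1. Compounds were applied without camptothecin, and cell growth kinetics were judged by ATP-dependent luminescence after ≥48 hr.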
# IL-1B inflam inh: qHTS for Inhibitors of Inflammasome Signaling: IL-1-beta AlphaLISA Primary Screen | THP-1 LPS/ATP IL-1B secretion, AlphaLISA, 16 h; hits give low values | activity change, % at 57.5 µM | 4.7% of 360,000 active; in the data active = activity change below about -50%; inconclusive = mostly about -30% to -49%
#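 THP-1 cells pretreated 1 hr with compounds (up to 57.5 uM final), then stimulated with LPS (250 ng/mL final) plus ATP (1.25 mM final); secreted IL-1B measured by AlphaLISA after 16 hr, decreased signal indicating inhibition.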
# TDP1 cell CPT: qHTS for Inhibitors of human tyrosyl-DNA phosphodiesterase 1 (TDP1): qHTS in cells in presence of CPT; Potency, µM (highest dose often 46.2 µM), hits mostly inhibitors; 12% of 420,000 active; chicken DT40 Tdp1-/-;hTDP1 cells + 20 nM CPT, ATP luminescence, 48 h; also: nearly all actives have a fitted effect of over 55% in size
#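 Chicken DT40 Tdp1-/- cells complemented with human TDP1, 400 cells/well, exposed to compounds plus 20 nM camptothecin for at least 48 h at 37 C; viability read as ATP content by CellTiter-Glo luminescence.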
# HT1080 IDH1KD tx: qHTS for induction of synthetic lethality in tumor cells producing 2HG: qHTS for the HT-1080-IDH1KD cell line; HT-1080 IDH1 knockdown viability, ATP luminescence, 48 h; Potency, µM (highest dose often 46.1 µM), hits mostly cytotoxic; 2% of 360,000 active
#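 After a 2 h attachment period, IDH1KD HT-1080 cells took pin-transferred compound for 48 h at 37 °C; ATP-based luminescence after 10 min room-temperature reagent incubation reported viability.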
# ELG1 DNA repair: qHTS screen for small molecules that inhibit ELG1-dependent DNA repair in human embryonic kidney (HEK293T) cells expressing luciferase-tagged ELG1 | HEK293T ELG1-luciferase reporter, luminescence, 16 h; DNA damage induced by 5-fluorouridine | Potency, µM (series often up to 46.1 µM), actives largely listed as inhibitors | 2.3% of 330,000 active; also: nearly all actives have a fitted effect of over 55% in size
#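 Reporter activity after DNA damage by 5-fluorouridine is monitored. Compound-treated cells incubate 16 hr at 37 °C, then ONE-Glo is added for 30 min before luminescence reading.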
# HT1080NT lethal: qHTS for induction of synthetic lethality in tumor cells producing 2HG: qHTS for the HT-1080-NT fibrosarcoma cell line; HT-1080-NT fibrosarcoma viability, CellTiter-Glo ATP luminescence, 48 h; Potency, µM (highest dose often 46.1 µM), most hits filed as cytotoxic; 1.6% of 360,000 active;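 also: NT is the 2HG producing partner of a matched IDH1 knockdown line; nearly all actives have a fitted effect of over 55% in size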
#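 Compounds were tested in concentration-response format on HT-1080-NT cells for 48 hours at 37 degrees C. Cell viability came from CellTiter-Glo luminescence; curves were classified by r2, response magnitude and activity.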
# Numbers stand for hits; n = inactive; u = inconclusive; x = no result shown; [ ] = remark or other dose. Unless noted, calls follow the shape of the dose curve; as a rule, active = well fitted curve in the direction sought with a large enough effect; inconclusive = small, poorly fitted or top-dose-only effect, or another doubt; inactive = no such curve, though single readings can be large; an effect the other way counts as inactive or inconclusive.
SMILES,TDP1 cell noCPT,IL-1B inflam inh,TDP1 cell CPT,HT1080 IDH1KD tx,ELG1 DNA repair,HT1080NT lethal
Clc1ccc(-c2nc3ccccn3c2CN2CCCCC2)cc1,u,n,u,n,u,n
CC(=O)c1ccc(NS(=O)(=O)c2cc(-c3cnc(C4CC4)o3)ccc2C)cc1,u,n,13µM,u,n,21µM
CCN1CCCC1CNCC(O)COc1ccc(C(C)(C)C)cc1C (centres undefined),5.8µM,u,6.5µM,u,n,n
O=C1CCN(CCc2ccccc2)CCN1[C@H](CSc1ccc(Br)cc1)c1ccccc1,18.4µM,n,u,n,n,n
COC(=O)c1ccc(N2C(c3cc(OC)cc(OC)c3)=Cc3ccc(-c4ccc(C(N)=O)cc4)cc3C2CC(=O)C2CC2)cc1 (centres undefined),18µM,n,u,n,x,n
COc1ccc(C(O)(c2ccccc2OC)C(CN2CCOCC2)c2ccccc2)cc1 (centres undefined),u,n,u,n,n,n
CC(C(=O)Nc1ccc(C#N)cc1)N(C)CC(=O)Nc1ccccc1Br (centres undefined),u,n,u,23µM,u,u
O=c1cc(-c2cc3ccccc3oc2=O)c2ccc(O)cc2o1,u,x,n[9.04 µM],x,x,x
CCOc1ccc(CNS(=O)(=O)c2ccc3c(c2)CC(C)N3C(C)=O)cc1OC (centres undefined),12µM,x,13µM,x,x,x
COc1cc(C(=O)N(CCCN(C)C)c2nc3c(OC)cccc3s2)cc(OC)c1OC,20.6µM,x,u,x,x,x
COc1cc(OC)c(OC)cc1CN1CCOc2ccc(CN3CCN(C(C)=O)CC3)cc2C1,20.6µM,x,n[9.04 µM],x,x,x
NNC(=O)C(=O)/C=C1\NC2(CCCC2)Cc2ccccc21,n,n,n,n,u,n
Cc1ccc(C(C)C)cc1S(=O)(=O)NCc1ccccn1,u,n,n,n,u,n
O=C(Nc1nc(-c2ccc(F)c(F)c2)cs1)C1=COCCO1,u,n,u,n,u,n
COc1ccc(CN2C(=O)C(CC(=O)NCc3ccco3)CC(C(=O)N(C(C)C)C(C)C)=C2C)cc1 (centres undefined),u,n,u,n,x,n
COc1ccccc1N(CC(=O)N1CCN(c2ccccc2)CC1)S(=O)(=O)c1ccc(C)cc1,u,n,18.4µM,n,n,n
O=C1OCc2ccc([N+](=O)[O-])cc21,n,n,n,n,x,n
Cc1ccc(CNC(=O)CCSCCC(=O)NCc2ccc(C)cc2)cc1,n,n,n,n,n,n
CN1C(=O)c2cccc3c(S(=O)(=O)Nc4cccc(C(=O)O)c4)ccc1c23,n,x,n,x,x,x
Fc1ccc(N2CCN(C3=Nc4cccc5cccc3c45)CC2)cc1,16µM,-52,26µM,u,u,n
COC(=O)c1cn(C(=O)c2cc(Br)ccc2Cl)c2ccccc12,u,n,u,n,n,n
OCCC#Cc1ccc(CN2CCN(CCc3ccccc3)C(CCO)C2)cc1 (centres undefined),n,n,n,n,n,n
Cc1cc(Cl)c(S(=O)(=O)N2CCCCCC2)cc1OCC(N)=O,n,n,n,n,u,n
C[C@@H]1CN([C@@H](C)CO)S(=O)(=O)c2ccc(Br)cc2O[C@H]1CN(C)C(=O)c1ccncc1,u,n,n,n,x,n
CCCCCCn1c(CN2CCC(C)CC2)nc2c1c(=O)n(C)c(=O)n2C,16µM,n,u,n,n,n
SMILES,TDP1 cell noCPT,IL-1B inflam inh,TDP1 cell CPT,HT1080 IDH1KD tx,ELG1 DNA repair,HT1080NT lethal
COCc1ccc(C(=O)Nc2ccccc2C(=O)NCc2cccnc2)cc1,n,n,n,n,n,n
COc1ccc(S(=O)(=O)N(C)C[C@H]2Oc3c(NC(=O)C4CC4)cccc3C(=O)N([C@H](C)CO)C[C@@H]2C)cc1,n,n,16µM,n,n,n
CCOc1ccc(CNC(=O)CS(=O)(=O)c2cccc3nsnc23)cc1,n,x,n,x,x,x
CC(C)Cn1cnc2c1c(=O)[nH]c(=O)n2Cc1ccccc1,n,n,n,n,n,n
Cc1c(C(=O)NCc2ccccc2C(F)(F)F)sc(=O)n1Cc1ccccc1C#N,n,n,n,n,x,n
CC(C)(C)OC(=O)C[C@@H]1C/C=C\C[C@H](CC(=O)NCCO)C(=O)NC[C@@H](c2ccccc2)OC1=O,n,n,n,n,n,n
Cc1ccccc1C(=O)Nc1ccccn1,n,n,n,n,x,n
CCC(/C=C/C(C)C1CCC2C3CC=C4CC(O)CC[C@@]4(C)C3CC[C@@]12C)C(C)C (some centres undefined),n,x,n,x,x,x
COCCn1nnnc1C(c1cc2cc(OC)ccc2[nH]c1=O)N1CCC(Cc2ccccc2)CC1 (centres undefined),23µM,u,15µM,n,u,n
CC(=O)N1CCCC1c1nc2ccccc2n1Cc1cccc(Cl)c1 (centres undefined),u,x,n,x,x,x
CCNC(=O)c1ccccc1SCC(=O)Nc1ccc(F)cc1,u,n,16µM,n,u,n
Cc1ccc(SCC(=O)N(Cc2nc(-c3ccccc3)no2)C(C)C)cc1,u,u,18.4µM,n,n,n
Cc1ccc(C)c(OC2=NS(=O)(=O)c3ccccc32)c1,20.6µM,n,18.4µM,n,n,n
Cc1oc2ccc(NS(=O)(=O)c3ccc(C(C)(C)C)cc3)cc2c1C(=O)Nc1ccccc1,18µM,u,u,n,u,n
COc1ccccc1CNC(=O)CN1C(=O)CCc2cc(S(=O)(=O)N3CCOCC3)ccc21,n,x,n,x,x,x
CC(C)C[C@H]1CN(CCCC[C@H]2CNC(=O)C(=O)N2Cc2ccccc2)C(=O)C(=O)N1CCC1CCCCC1,u,n,u,u,x,n
O=C(NCc1ccc2c(c1)CCN2C(=O)c1ccc(Cl)cc1)c1cccc(F)c1,n,x,n,x,x,x
